Hits are enriched below; roughly 6.1% of the tested compounds scored in any of these assays.
D1 antagonist: antagonists of human D1 dopamine receptor; HEK293 TREx D1 cells, calcium flux, dopamine EC80; hits give low values; activity change, negative = inhibition, % at 10 µM; hit rate 3.2% among 360,000; in the data active = activity change below about -30%
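Using tetracycline-induced force-coupled D1 Hek293 cells and a calcium dye, signals were followed for 180 s after compound, then for 180 s after EC80 dopamine, to detect inhibitors.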
D1 ag: agonists of human D1 dopamine receptor; AID 504660; HEK293 T-REx D1 cells, calcium flux, agonist mode; hit rate 1% among 360,000; activation, % at 2 µM; P21728; in the data active = activation above about 30%
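Agonism was scored from calcium flux recorded over 180 s (1 read/s) after pintool compound addition, following a 10-cycle baseline. Cells were inducible force-coupled HEK293 TREx D1, plated overnight at 30 C and loaded with no-wash calcium dye.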
D1 potentiator: enhances dopamine response at the human D1 receptor. HEK293 TREx D1 cells, calcium flux, dopamine EC20 potentiation. potentiation, % at 10 µM. AID 504651. hit rate 0.036% among 360,000; in the data active = potentiation above about 30%
D3 ag: activates the human D3 dopamine receptor; hit rate 0.58% among 410,000; max activation, %; D3R DiscoveRx beta-arrestin cells, luminescence, 90 min; P35462; in the data active = max activation above about 30%
Target sequence (P35462 whole entry, looked up): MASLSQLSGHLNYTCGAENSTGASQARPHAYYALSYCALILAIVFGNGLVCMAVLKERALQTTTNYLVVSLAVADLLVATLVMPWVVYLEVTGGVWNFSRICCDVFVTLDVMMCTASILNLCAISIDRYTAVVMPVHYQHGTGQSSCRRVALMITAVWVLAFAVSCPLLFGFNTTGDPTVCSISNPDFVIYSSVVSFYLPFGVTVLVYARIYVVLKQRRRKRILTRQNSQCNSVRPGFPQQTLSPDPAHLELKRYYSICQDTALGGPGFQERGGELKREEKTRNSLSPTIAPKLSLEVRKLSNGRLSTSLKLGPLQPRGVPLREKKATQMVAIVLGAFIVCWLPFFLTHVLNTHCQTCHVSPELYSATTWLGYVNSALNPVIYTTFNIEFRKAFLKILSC
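Agonist mode: compounds and dopamine controls were applied to plated cells for 90 min at 37 degrees C after an overnight attachment at 1500 cells/well. Luminescent read-out followed 30 - 60 minutes at room temperature with DiscoveRx detection reagent.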
DRD3 antagonist: blocks the human D3 dopamine receptor; P35462; D3R cells, DiscoveRx beta-arrestin luminescence, antagonist mode; hits give low values; max response, negative = inhibition, %; hit rate 2.5% among 360,000; in the data active = max response below about -50%; inconclusive = no clear call, values can overlap the other calls
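Cells plated overnight at 1500 cells/well, then exposed to library compounds with dopamine controls for 90 minutes at 37 degrees C. DiscoveRx reagent added for 30–60 minutes at room temperature; luminescence read, quantitative HTS format.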
Large screens that a line does not name were inactive.

Cc1cccc(S(=O)(=O)NC2CCN(C#N)C2)c1 (centres undefined)	none (no result: D3 ag, DRD3 antagonist)
O=C(O)CC1c2ccccc2C=Cc2ccccc21	D1 antagonist -32
CCOC(=O)c1c(C)n(-c2ccc(OC)cc2)c2ccc(O)c(CN(C)C)c12	none
O=C(CSc1nc(N2CCOCC2)nc(N2CCOCC2)n1)Nc1cccc(C(F)(F)F)c1	none
O=C(/C=C\c1ccccc1)NCC(=O)N/N=C/c1ccc(O)cc1O	none
O=C(COc1ccccc1[N+](=O)[O-])OC1CCS(=O)(=O)C1 (centres undefined)	D1 antagonist -78.5
CCCCCCNC(=O)OC12CN(C(=O)OC(C)C)N(C(=O)OC(C)C)CC1(O)CN(S(=O)(=O)c1ccc(C)cc1)C2 (centres undefined)	none (no result: D1 antagonist, D1 ag, D1 potentiator)
CCC(C(=O)N1CCN(c2cccc(Cl)c2)CC1)c1ccccc1 (centres undefined)	DRD3 antagonist -59.0
CC1(C)Cc2c(sc(NC(=O)C(=O)N3CCCC3)c2C#N)CO1	none
C=C1C(=C/C=C2\CCC[C@]3(C)[C@@H]([C@H](C)/C=C/[C@@H](O)C4CC4)CC[C@@H]23)C[C@@H](O)C[C@@H]1O	none (no result: D1 antagonist, D1 ag, D1 potentiator, DRD3 antagonist)
NC(=O)OC[C@@H]1[C@H](NC(=O)/C(=N\OCC(=O)O)c2csc(N)n2)C(=O)N1S(=O)(=O)O	none (no result: D1 antagonist, D1 ag, D1 potentiator, DRD3 antagonist)
COc1ccccc1NC(=O)/C(=C\c1cccnc1)NC(=O)c1ccc(C)cc1	D1 antagonist -32
COc1ccc(N2CCN(C(CNC(=O)c3cccc(OC)c3)c3cccnc3)CC2)cc1 (centres undefined)	none (no result: DRD3 antagonist)
Cc1c(C(=O)N2CCCCC2)c(S(=O)(=O)N2CCC(C)CC2)c(C)n1C	none
Cc1cc(C(=O)Nc2c(C)nc3ccccn3c2=O)ccc1[N+](=O)[O-]	none (no result: DRD3 antagonist)
CC(=O)NC(c1ccco1)c1ccc2cccnc2c1O (centres undefined)	DRD3 antagonist -62.2
CCCn1c(CCNc2nc(-c3cccc(Br)c3)cs2)nc2ccccc21	D3 ag 33 (no result: D1 antagonist, D1 ag, D1 potentiator)
COc1ccccc1NC(=O)COC(=O)c1c(NC(C)=O)sc(C)c1C	none (no result: D1 antagonist, D1 ag, D1 potentiator)
Cc1nc(-c2ccccc2)c(-c2ccccc2)[nH]1	DRD3 antagonist -50.6
COc1ccc(N=Cc2c(OC)ccc3ccccc23)cc1	none (no result: D1 antagonist, D1 ag, D1 potentiator)
CS(=O)(=O)N1CCCCC1c1cc(C(=O)Nc2cccc(C#N)c2)no1 (centres undefined)	none (no result: D1 antagonist, D1 ag, D1 potentiator)
CS(=O)(=O)N(CC(=O)N1CCN(Cc2ccccc2)CC1)c1ccccc1F	none
Cc1ccc(NC2=C(Cl)C(=O)c3ccccc3C2=O)cc1	D1 antagonist -58, DRD3 antagonist inconclusive
O=C(OCc1cn([C@H]2CN(C(=O)c3cccs3)[C@@H](c3ccc(Cl)cc3)C[C@@H]2O)nn1)c1ccccc1	none (no result: D1 antagonist, D1 ag, D1 potentiator)
CC1CCCN(C(=O)CSc2nnc3n(C4CCCC4)c(=O)c4ccccc4n23)C1 (centres undefined)	D3 ag 47
Cc1ccccc1OCC(=O)N1N=C(C(F)(F)F)CC1(O)C(C)(C)C (centres undefined)	D1 ag 59
CCC(=O)Nc1ccccc1-c1nc2ccccc2n(C(C)C(=O)Nc2ccc(OC)cc2)c1=O (centres undefined)	D1 antagonist -31 (no result: DRD3 antagonist)
COC(=O)Cc1ccc(OC2(C)CCN(Cc3csc4ccccc34)C2)cc1 (centres undefined)	DRD3 antagonist -85.8 (no result: D1 antagonist, D1 ag, D1 potentiator)
N#C/C(=C/c1ccc(-c2ccc(S(N)(=O)=O)cc2)o1)c1nc2ccccc2s1	D1 ag 265.4
Cc1ccc(/C=C2/Sc3ccc(C(=O)N4CCN(c5ccccn5)CC4)cc3NC2=O)cc1	D1 antagonist -46
CNC(=O)c1[nH]cnc1C(=O)N[C@@H](C)C(=O)OCc1ccccc1	D1 antagonist -34, D3 ag 35
CCCNC(=S)N1CCC(C(=O)c2ccc3c(c2)OCCO3)CC1	D1 antagonist -34
O=C(c1n[nH]c(=O)c2ccccc12)N1CCOCC1	DRD3 antagonist -59
O=C(CC1SC(N2CCOCC2)=NC1=O)Nc1ccccc1Cl (centres undefined)	none
CSc1ccc(C2NC(=O)c3c(sc4c3CCN(C)C4)N2)cc1 (centres undefined)	D1 ag 34, DRD3 antagonist inconclusive (no result: D1 potentiator)
COc1cccc(CNC(=O)[C@@H]2CCCN2C(=O)[C@H]2CCCCN2C(=O)c2c(F)cccc2F)c1	none (no result: D1 antagonist, D1 ag, D1 potentiator)
COc1ccc(S(=O)(=O)N2CCC3CC2c2cc(-c4ccc5c(c4)OCO5)ccc23)cc1 (centres undefined)	none (no result: D1 antagonist, D1 ag, D1 potentiator)
CCn1nnnc1SCC(=O)NCc1ccco1	none
CSc1ccc(-c2nnn(CC(=O)Nc3sc4c(c3C#N)CCC(C(C)(C)C)C4)n2)cc1 (centres undefined)	none (no result: DRD3 antagonist)
CCCN(CCC)CCNC(=O)C1CC(=O)N(c2ccc(OC)cc2)C1c1ccc(OC)cc1 (centres undefined)	none
COc1cc(C)c(S(=O)(=O)n2ccc(C)n2)cc1C	D1 antagonist -31.9
Cn1c(=O)c2c(nc(OCc3ccc4c(c3)OCO4)n2Cc2ccccc2Cl)n(C)c1=O	none
CCOC(=O)c1sc2cccc(F)c2c1S(=O)(=O)NCc1ccccc1Cl	none (no result: DRD3 antagonist)
Cc1ccc(C)c(NC(=O)c2nnn(CC(=O)Nc3cccc(C)c3C)c2N)c1	D3 ag 40 (no result: DRD3 antagonist)
CN1CCN(S(=O)(=O)c2ccc(N3CCN(S(=O)(=O)/C=C/c4ccccc4)CC3)nc2)CC1	D1 antagonist -49.5
CCOc1ccc2nc(N3CCN(C(=O)CS(=O)(=O)c4ccc(F)cc4)CC3)sc2c1	none (no result: D1 antagonist, DRD3 antagonist)
CCCCCCc1cc2cc(/C(N)=N/NC(=O)c3ccncc3)c(=O)oc2cc1O	D1 ag 114 (no result: D1 antagonist)
CCn1c(SCC(=O)Nc2ccccc2-c2ccccc2)nnc1-c1ccoc1C	none
CNC(=O)N(O)C1N(/N=C/c2ccc(SC)cc2)C(=S)SC1(C)C (centres undefined)	none
O=C(CSc1nn(-c2ccccc2)c(=S)s1)Nn1cnnc1	DRD3 antagonist -84.9
CS(=O)(=O)c1cc([N+](=O)[O-])c(Sc2nc3ccccc3[nH]2)c([N+](=O)[O-])c1	DRD3 antagonist -51
CCN(CC)CCN(C(=O)c1ccc2ncsc2c1)c1nc2cc3c(cc2s1)OCO3	D1 antagonist -45.7
CC1Cc2ccccc2N1C(=O)CN1C(=O)NC(C)(c2ccc3c(c2)OCCO3)C1=O (centres undefined)	D1 ag 38
CCC(C)(C)n1nnnc1C(c1ccc2ncccc2c1)N1CCN(Cc2ccc3c(c2)OCO3)CC1 (centres undefined)	none
Cc1csc(SCC(=O)N(C)CC(=O)Nc2ccccc2Cl)n1	none
COc1ccc(OCCN2CCN(C(=O)c3ccc(OC)cc3)CC2)cc1	D3 ag 92
CC(C)(C)OC(=O)NCCCC[C@H](NC(=O)c1nc[nH]c1C(=O)N1CCc2ccccc2C1)C(=O)OC(C)(C)C	none
O=C(N/N=C/c1cccc([N+](=O)[O-])c1)c1cccs1	none
Cc1ccc(S(=O)(=O)N2CCN(C(=O)COC(=O)COc3cccc4c3OC(C)(C)C4)CC2)cc1	none
CCCCN(CC)CCNC(=S)Nc1ccc2nc(N3CCN(C)CC3)cc(C)c2c1	DRD3 antagonist inconclusive
CNCc1ccccc1Sc1cc(O)ccc1O	DRD3 antagonist -55
CC1=C(C(=O)O)N2C(=O)[C@@H](NC(=O)[C@H](N)C3=CCC=CC3)[C@H]2SC1	none (no result: D1 antagonist, D1 ag, D1 potentiator, DRD3 antagonist)
COc1cc(/C=C/C(O)=C/C(=O)/C=C/c2ccc(O)cc2)ccc1O	D1 ag 350.5
CCOC(=O)C1CCCN(c2ncnc3c2nnn3C)C1 (centres undefined)	none (no result: D1 antagonist, DRD3 antagonist)
Fc1ccc(Br)cc1C1C=C(c2ccc(Br)s2)Nc2ncnn21 (centres undefined)	none
C=CCn1c(SC(C)CC)nc(O)cc1=O (centres undefined)	D1 ag 140.1
OC(C#CCN1CCCCC1)(c1ccccc1)c1ccccc1	DRD3 antagonist -79
O=C1CCN(CCc2ccccc2)CCN1[C@H](CSc1ccccc1)Cc1ccccc1	none
